Laboratory results as given in PubChem BioAssay (Tox21).
A number with no mark means an inactive call. Where a call stands in place of a potency, no number is given. Calls of active or inactive are those of the source. Calls follow the shape of the dose curve; as a rule, active = well fitted activation curve with a large enough effect in the repeat runs; inconclusive = weak or mixed curves; inactive = flat fitted curve, though single readings scatter.

Test: A CellTox Green Cytotoxicity Assay to monitor cytotoxicity in HepG2 cells - 0 hour (AID 1224882); also: nearly all actives have a fitted effect of over 35% in size
Conditions: CellTox Green fluorescence; series mostly up to 76.8 µM; cytotoxicity: at the top concentration
Excerpt: National Center for Advancing Translational Sciences [NCATS]
NIH Chemical Genomics Center [NCGC]
U.S. Environmental Protection Agency [EPA]
National Institutes of Environmental Health Sciences [NIEHS]
National Toxicology Program [NTP]
Cell-based models are critical for drug discovery. Determining the natural cytotoxic effects resulting from test compounds is an essential research activity. A CellTox Green Cytotoxicity Assay to monitor cytotoxicity in real time of continues cell culture during 40 hours of the compound treatment was used to screen Tox21 10K library compounds in HepG2 cells. CellTox Green Cytotoxicity Assay is a nonlytic, homogeneous, biofluorescent method to measure cytotoxicity in cell culture after experimental manipulation. The assay system uses a proprietary asymmetric cyanine dye that is excluded from viable cells but preferentially stains the dead cell's DNA. […] Viable cells produce no appreciable increases in fluorescence. Therefore, the fluorescence signal produced by the binding interaction with dead cell DNA is proportional to cytotoxicity.
The mixture of HepG2 cell suspension and reagents were dispensed at 600cells/6 ul/well in 1536-well tissue culture treated black solid bottom plates using a Multidrop dispenser. After the assay plates were incubated at a 37 C/5% CO2 incubator for 5 hours, 23 nL of compounds dissolved in DMSO, positive and negative controls was transferred to the assay plate by a pintool work station. The plates were incubated at 37 C for 40 hours. The fluorescence intensity were measured at 0h, 8h, 16h, 24h, 32h and 40h time points using ViewLux plate reader during compound treatment.

Row | SMILES | Potency | cytotoxicity [%]
1 | CS(=O)(=O)c1ccc(Cl)cc1 | inactive | 
2 | CC(O)CNCC(C)O (stereo not given) | inactive | 
3 | CCCN(CCC)C(=O)SCC | inactive | 
4 | CC(C)(CO)CO | inactive | 
5 | CC(C=O)Cc1ccc(C(C)(C)C)cc1 (stereo not given) | inactive | 
6 | COCN(COC)c1nc(N(COC)COC)nc(N(COC)COC)n1 | inactive | 
7 | CN1Cc2c(N)cccc2C(c2ccccc2)C1 (stereo not given) | inactive | 
8 | CCCCC(=O)O | inactive | 
9 | Cc1ncc(CO)c(CO)c1O | inactive | 
10 | COc1ccccc1[N+](=O)[O-] | inactive | 
11 | Cc1ccc([N+](=O)[O-])cc1N | inactive | 
12 | NC(N)=S | inactive | 
13 | O=C1CCCCCCCCCCC1 | inactive | 
14 | O=c1n(CCCN2CCN(c3cccc(Cl)c3)CC2)nc2ccccn12 | inactive | 
15 | CN=C(NC#N)NCCSCc1nc[nH]c1C | inactive | 
16 | C=CC(=O)NCOCCCC | inactive | 
17 | O=Cc1ccc(CO)o1 | inactive | 
18 | Cc1ccc(Cl)cc1 | inactive | 
19 | COc1c(Cl)ccc(Cl)c1C(=O)O | inactive | 
20 | CCOC(=O)CC(=O)OCC | inactive | 

Row | SMILES | Potency | cytotoxicity [%]
21 | NCCNCCNCCN |  | -10.3
22 | CCCCCCCCO | inactive | 
23 | CCc1cccc(CC)c1N | inactive | 
24 | OCCOCCOCCOCCOCCO | inactive | 
25 | N#CCC(=O)O | inactive | 
26 | CCCOCC(C)O (stereo not given) | inactive | 
27 | COc1c2ccoc2cc2oc(=O)ccc12 | inactive | 
28 | CC(=O)OC[C@H]1O[C@@](COC(C)=O)(O[C@H]2O[C@H](COC(C)=O)[C@@H](OC(C)=O)[C@H](OC(C)=O)[C@H]2OC(C)=O)[C@@H](OC(C)=O)[C@@H]1OC(C)=O | inactive | 
29 | O=C(c1ccccc1)c1ccc(O)c(O)c1O | inactive | 
30 | CC(=O)c1nccs1 | inactive | 
31 | O=C(O)C1=NN(c2ccc(S(=O)(=O)O)cc2)C(=O)C1 | inactive | 
32 | COc1ccc(N)c(OC)c1 | inactive | 
33 | OCC(O)CS (stereo not given) | inactive | 
34 | Brc1ccc(Oc2ccc(Br)cc2)cc1 | inactive | 
35 | CC1(C)C(=O)N(Cl)C(=O)N1Cl | inactive | 
36 | Oc1ccc(Cc2ccccc2O)cc1 | inactive | 
37 | O=C(NCC1CCCCN1)c1cc(OCC(F)(F)F)ccc1OCC(F)(F)F (stereo not given) | inactive | 
38 | O=C1OC(=O)c2c(Cl)c(Cl)c(Cl)c(Cl)c21 | inactive | 
39 | CC(C)c1ccc(C(C)C)cc1 | inactive | 
40 | COc1ccc([C@@H]2CC(=O)c3c(O)cc(O[C@@H]4O[C@H](CO[C@@H]5O[C@@H](C)[C@H](O)[C@@H](O)[C@H]5O)[C@@H](O)[C@H](O)[C@H]4O)cc3O2)cc1OC | inactive | 
